The sample as a whole holds a higher share of hits than the screen did.
Pf Dd2 inh = Plasmodium falciparum Dd2 growth inhibition; Potency, µM (titrated, usually from 28.9 µM), for inactives: at the top dose activity, negative = inhibition, actives largely listed as inhibitors; 120,000 tested, 4.3% active; P. falciparum Dd2 growth, SYBR Green, 72 h; active = well fitted inhibition curve with a large enough effect;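 note: plate controls were DMSO vehicle for no effect and reference drug for full effect; nearly all actives have a fitted effect of over 65% in size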
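Readout: SYBR Green fluorescence, 485 nm excitation, 535 nm emission, after ~16 h lysis at 37C. Before that, Dd2-infected red cells (2.5% hematocrit) grew 72 h with compound, 29 uM top final concentration.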
Numbers without * were called inactive; i = inactive; [ ] = remark or other dose. Potency is the fitted concentration of half-maximal effect.

SMILES	Pf Dd2 inh
CCCS(=O)(=O)N1CCCC(C(=O)NCc2ccccc2)CCNC(=O)CC1 (stereo not given)	26.0%
CSc1cccc(NC(=O)Cn2c(N3CCCCC3)nc(C)c(C)c2=O)c1	i
CCOC(=O)C1(Cc2ccccc2F)CCCN(C(=O)c2ccc(OC)nc2OC)C1 (stereo not given)	i
COc1ccc(CCNC(=O)c2ccc3c(c2)N(Cc2ccc(Cl)cc2)C(=O)c2ccccc2S3)cc1OC	7.94µM*
COc1ccc(CCNC(=O)c2ccc3c(c2)N(Cc2cccc(Cl)c2)C(=O)CS3)cc1OC	-4.4%
O=C(NCCc1ccccc1)N1CCC(c2noc(-c3cccnc3)n2)C1 (stereo not given)	6.8%[5.79 µM]
COc1ccc(-c2cc(N3CCCN(C(=O)c4ccccn4)CC3)n[nH]2)cc1	i
CCOC(=O)c1csc(NC(=O)C2CC(=O)N(c3n[nH]c4ccccc34)C2)n1 (stereo not given)	i
CCOc1ccccc1NC(=O)CN1C(=O)C(=O)c2ccccc21	157.7%[5.79 µM]
Cc1ccc(-c2ncc(C(=O)N3CCOC(CCN)C3)c(=O)[nH]2)cc1 (stereo not given)	-2.2%
COc1ccc(NC(=O)c2ccc(-c3nnc4ccc(NC(=O)C5CCC5)cn34)cc2)cc1	1µM*
CNCC(=O)N1CCCC(N2CCN(c3ccc(OC)cc3)CC2)C1 (stereo not given)	0.3%
Cn1cnc(C(=O)N[C@@H]2CN(c3ncccn3)C[C@H]2CO)c1	11.8%
O=C1NCCCCCCN(S(=O)(=O)Cc2ccccc2F)[C@H]2CCC[C@@H]12	-4.0%
CC1CCCCN1CCCNC(=O)Cn1ncc2c3ccccc3n(Cc3ccccc3F)c2c1=O (stereo not given)	5.01µM*
CN1CC(=O)N(c2ccccc2F)Cc2c(NCc3ccccc3)ncnc21	2.7%
CCCS(=O)(=O)N1CCCN(Cc2ccncc2)C(c2ccccc2)CC(=O)NCC1 (stereo not given)	14.1µM*
O=C(C1CCN(C(=O)N2CC3CC(C2)[C@H]2CCCC(=O)N2C3)CC1)N1CCOCC1 (stereo not given in full)	-9.5%
Cc1noc([C@@H]2CN(C(=O)c3ccc4cc[nH]c4c3)C[C@H]2CO)n1	i
COc1cccc(NC(=O)c2ccc3c(c2)CCN3S(C)(=O)=O)c1	20.8%
Cc1ccc(-c2n[nH]c3c2C(c2ccccc2Cl)N(c2ccc(C(=O)O)cc2)C3=O)cc1 (stereo not given)	-6.1%
Cc1noc([C@H]2CCN(C(=O)C3CC3)C[C@H]2NC(=O)C2CC2)n1	i[5.79 µM]
CCNC(=O)c1cccnc1OC1CCN(C(=O)c2cc(C)ccc2C)C1 (stereo not given)	-4.7%
COc1ccc(-c2cc(C[C@H]3CNCC[C@H]3CC(=O)N(C)Cc3ccccc3)no2)cc1	10µM*
O=c1[nH]nc2n1CCN(Cc1ccc3c(c1)CCO3)CC2	10.3%
SMILES	Pf Dd2 inh
O=C(CC1CCCCC1)N1CCC(n2cc(-c3nc(-c4ccccc4)no3)nn2)CC1	i
COc1ccc(CC(=O)N[C@H](C)c2c(-c3ccc(F)cc3)noc2C(=O)O)cc1	13.3%[44.1 µM]
CCOC(=O)c1ccc(NC(=O)CSc2nnc3c4ccccc4n(CC)c3n2)cc1	7.4%
COc1cccc(N2C(=O)NC(=NC3CCCCC3)C23CCCN([S+](=O)([O-])c2cccc(C(F)(F)F)c2)C3)c1 (stereo not given)	12.6µM*
O=C(Cc1ccccc1)N1CCC2(CCCN(C3CCOCC3)C2=O)C1 (stereo not given)	0.3%
O=C(O)CCC(=O)N[C@H]1CCN2C(=O)c3cc(-c4ccc(F)cc4F)ccc3NC(=O)[C@H]12	17.1%
O=C1c2cnc(-c3cccc(C(F)(F)F)c3)nc2OCCN1CC1CC1	-24.4%[44.1 µM]
Cc1ccc(-c2nnc3c4ccccc4c(-c4ccccc4)nn23)cc1	19.2%
Cc1ccc(CNC(=O)C2CCCCC(=O)N2)o1 (stereo not given)	i
COc1ccc(-c2noc(C(=O)NC3CCC3)c2[C@H](C)O)cc1	-7.7%[44.1 µM]
O=C(C1CC1)N1CCC(N2C(=O)C(OCC3CC3)C23CCOCC3)CC1 (stereo not given)	5.9%
CCn1cc(C(=O)NCc2ccccc2Cl)c(=O)c2cc(S(=O)(=O)N3CCc4ccccc4C3)ccc21	10µM*
O=C(c1ccccn1)N1CCC2(CC1)CC(Cc1ccccc1)CCO2 (stereo not given)	-7.8%
O=C(Nc1ccccc1)N1CC(c2nc(CCOCC3CC3)no2)C1	-15.8%
COc1ccccc1CN1CCC2(CC1)COCCN2C(=O)OCc1ccccc1	-7.1%[44.1 µM]
COCc1noc([C@@H]2CC(F)(F)CN2)n1	-15.5%
Cc1ccc(-n2ncc(C(=O)NCc3ccccn3)c2C2CCN(C(=O)OC(C)(C)C)CC2)c(C)c1	i
Cc1ccc(CNC(=O)N2CCc3nnc(C4CC4)n3CC2)cc1	-19.9%
CCOc1cc(C2Sc3ccccc3NC3=C2C(=O)c2ccccc23)ccc1O (stereo not given)	11.2µM*
O=C1NC(=NC2CCCCC2)C2(CCN(Cc3cccnc3)C2)N1c1cccnc1 (stereo not given)	-4.1%
Cc1ccc(NC(=O)Cn2c(=O)n(-c3ccccc3)c(=O)c3ccc(C(=O)NCc4ccc5c(c4)OCO5)cc32)cc1	-8.2%
CN1CC(=O)N(C2CCCCC2)Cc2c(NCc3cccs3)ncnc21	-12.1%
Clc1ccc(-c2nnc3n2CCN(Cc2cncs2)C3)cc1	-4.3%
Cc1cccc(C)c1-c1nc(C(=O)NC(C)C)n2ccccc12	12.6µM*
CCOc1cc(=O)n2c(c1C(=O)N1CCN(c3ccccc3F)CC1)CCCC2	i
SMILES	Pf Dd2 inh
CCCn1nc(C)c(NC(=O)CC[C@H]2NC(=O)c3ccccc3NC2=O)c1C	-7.6%
COCc1ccc(CN[C@H]2C[C@@H](Cc3cc(CN4CCCCC4)on3)C2(C)C)o1	11.2µM*
Cc1c(F)cccc1NC(=O)N1CCCC1c1nncn1-c1ccccc1 (stereo not given)	0.0%
Cc1cc(OCCn2cc(C(=O)c3ccco3)c3ccccc32)ccc1Cl	1.12µM*
CCOC(=O)c1c(C)oc2nc(C)nc(N(C)Cc3ccccc3)c12	12.6µM*
O=C(c1ccncc1)N1CCC(N2C(=O)C3(CCCC3)C2c2ccccc2)CC1 (stereo not given)	i
CC1(Cc2ccc3c(c2)OCO3)CCCN(CC(=O)NCc2ccco2)C1 (stereo not given)	-19.7%
Cc1ccc(Cn2c(=O)n(CC3CCC(C(=O)N4CCOCC4)CC3)c(=O)c3sccc32)cc1 (stereo not given)	-7.4%
CC(C)c1cc(C(=O)NCCc2nc(-c3cccnc3)no2)nc2ncnn12	3.9%
CC1CCN(S(=O)(=O)c2ccc3nc(N4CCN(c5ccc(F)cc5)CC4)ccc3c2)CC1	50.3%
COc1ccc(CCC(=O)N[C@@H]2CN(c3ccncn3)C[C@H]2CN(C)C)cc1	23.8%
COc1ccc(Cl)cc1NC(=O)CCC1CCCN(Cc2ccc(C)s2)C1 (stereo not given)	12.6µM*
CC(=O)N1CCCc2cc(S(=O)(=O)N3CCC(C(=O)Nc4c(C)cccc4C)CC3)ccc21	-8.9%
COc1ccccc1N=c1scc(-c2ccc(S(=O)(=O)N3CCCC3)cc2)n1C	10µM*
Cc1[nH]nc(CCC(=O)N2CC[C@H](N3CCOCC3)[C@H](CCC(=O)O)C2)c1C	29.1%

Source: PubChem BioAssay
